In PubChem BioAssay:

What follows are compounds tested against NADPH oxidase 2 (Homo sapiens) (UniProt P04839) (assay: NOX2-dependent H2O2 signal modulators, primary screen, NOX inhibitor project, cell-based, HEK293-NOX2, PMA-stimulated, Amplex Red fluorescence (AID 1159; also: test concentration not given here)). Settings: 45 min, higher = more signal, called active from +8 up or from −8 down.
Sequence of NADPH oxidase 2 (Homo sapiens) (P04839 whole entry, looked up): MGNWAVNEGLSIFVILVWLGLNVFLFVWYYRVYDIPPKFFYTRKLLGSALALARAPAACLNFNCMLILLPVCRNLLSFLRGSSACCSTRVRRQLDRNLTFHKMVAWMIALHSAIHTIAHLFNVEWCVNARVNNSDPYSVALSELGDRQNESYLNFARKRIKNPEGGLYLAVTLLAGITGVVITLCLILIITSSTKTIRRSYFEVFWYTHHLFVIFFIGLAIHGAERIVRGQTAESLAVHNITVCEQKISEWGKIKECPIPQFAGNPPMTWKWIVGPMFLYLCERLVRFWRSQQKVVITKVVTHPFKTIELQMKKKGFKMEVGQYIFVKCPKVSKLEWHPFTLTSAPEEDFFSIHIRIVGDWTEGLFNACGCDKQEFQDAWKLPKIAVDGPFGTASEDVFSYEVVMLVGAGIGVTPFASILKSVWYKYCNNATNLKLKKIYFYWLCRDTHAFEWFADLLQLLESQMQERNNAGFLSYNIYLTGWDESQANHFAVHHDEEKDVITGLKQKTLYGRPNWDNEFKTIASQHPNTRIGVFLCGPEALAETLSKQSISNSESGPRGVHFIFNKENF

z-score, inactive:
C#CCN([C@@H](Cc1ccc(O)cc1)C(=O)OC)[C@@H](/C=C/C1CC1)[C@H](O)Cc1ccccc1 0.544
O=C1O[C@@H](c2ccccc2)[C@@H](c2ccccc2)N2[C@@H](c3ccccc3OCCO)[C@]3(C(=O)Nc4ccc(C#CCCO)cc43)[C@@H](C(=O)N3CCCCCCC3)[C@H]12 1.02
CCOC(=O)C1=C[C@@H](c2ccccc2)N(S(=O)(=O)c2ccc(C)cc2)[C@H]1c1ccccc1Cl 0.574
CCCNC(=O)[C@@]1(c2ccc([N+](=O)[O-])cc2)CC(=O)N(C2CCCCC2)[C@@H]1c1ccc(CO)cc1 0.325
COC(=O)Cn1c(C(=O)N(C)C)cc2c1C[C@H]1CN(C(=O)c3ccccc3)[C@@](Cc3ccc(F)cc3)(C(=O)OC)[C@@H]21 0.174
O=C1C[C@@](C(=O)NCCN2CCOCC2)(c2ccc([N+](=O)[O-])cc2)[C@@H](c2ccc(CO)cc2I)N1C1CCCCC1 2.1
C=CCN1Cc2ccccc2[C@H]2OC(c3ccc(OCCCO)cc3)=N[C@@]2(CC=C)C1=O -1.66
O=C1c2ccccc2[C@](Cc2ccccc2I)(C(=O)NCC(F)(F)F)[C@H](c2ccc(CO)cc2)N1C1CCCCC1 -2.92
COc1ccc(C(O)C2C=CC3C(=O)N(c4ccccc4)C(=O)C3N2Nc2ccc([N+](=O)[O-])cc2)cc1 (stereo not given) -0.897
COCCOC(=O)N1C(=O)[C@@]2(c3cc(C#CCC(C(=O)OC)C(=O)OC)ccc31)[C@H](C(=O)N1CCc3cc(OC)c(OC)cc3C1)[C@H]1C(=O)O[C@H](c3ccccc3)[C@H](c3ccccc3)N1[C@@H]2c1ccc(OCCO)cc1 1.98

These compounds were tested against NADPH oxidase 4 (Homo sapiens) (UniProt Q9NPH5) (assay: NOX4-dependent H2O2 signal modulators, primary screen, NOX inhibitor project, cell-based, HEK293-NOX4, tetracycline-induced, Amplex Red fluorescence (AID 1160)). Settings: 45 min, higher = more signal, called active from +8 up or from −8 down.
Sequence of NADPH oxidase 4 (Homo sapiens) (Q9NPH5 whole entry, looked up): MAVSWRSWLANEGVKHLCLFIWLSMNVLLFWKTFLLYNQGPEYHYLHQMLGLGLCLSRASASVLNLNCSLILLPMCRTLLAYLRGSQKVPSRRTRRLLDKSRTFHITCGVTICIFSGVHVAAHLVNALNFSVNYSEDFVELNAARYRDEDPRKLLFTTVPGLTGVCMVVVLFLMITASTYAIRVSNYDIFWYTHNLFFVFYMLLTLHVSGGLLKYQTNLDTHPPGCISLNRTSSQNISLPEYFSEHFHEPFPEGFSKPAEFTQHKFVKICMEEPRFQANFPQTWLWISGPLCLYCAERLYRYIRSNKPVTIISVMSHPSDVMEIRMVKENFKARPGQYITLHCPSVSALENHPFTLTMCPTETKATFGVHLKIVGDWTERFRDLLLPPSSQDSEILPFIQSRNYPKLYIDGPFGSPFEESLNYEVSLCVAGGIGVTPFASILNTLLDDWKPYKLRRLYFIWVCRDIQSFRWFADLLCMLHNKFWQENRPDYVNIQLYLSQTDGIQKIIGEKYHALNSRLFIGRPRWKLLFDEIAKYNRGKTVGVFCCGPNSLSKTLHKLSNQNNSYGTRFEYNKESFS

z-score, inactive:
COc1ccc([Si](C)(C)[C@H]2[C@H](CCO)O[C@@]3(C(=O)N(Cc4cccc(N5C(=O)COc6ccccc65)c4)c4ccccc43)[C@@H]2C)cc1 1.1
CC(C)(C)OC(=O)CC[C@@]1(C(=O)NCc2ccccc2)N=C(c2ccc(OCCCO)cc2)O[C@@H]1c1ccccc1N=[N+]=[N-] 0.457
CN(C)CCCNC(=O)[C@@]1(c2ccc([N+](=O)[O-])cc2)CC(=O)N(CC23CC4CC(CC(C4)C2)C3)[C@@H]1c1ccc(CO)cc1I -5.46
C=C[C@@H](OC)[C@H](OC(=O)Nc1ccc(SC)cc1)c1ccc(O)c(F)c1 -2.4
CCC(CC)C(O)C1C=CC2C(=O)N(c3ccccc3)C(=O)C2N1Nc1ccc(C(C)C)cc1 (stereo not given) -4.43
COC(=O)[C@@]1(Cc2ccc(F)cc2)[C@H]2c3cc(C(=O)N(C)C)n(CCc4ccc(O)c(OC)c4)c3C[C@H]2CN1C(=O)c1ccccc1 -0.627
CC(C)[Si](C#CCCCC#N)(O[C@H](c1ccccc1)c1cn([C@H](CO)Cc2ccccc2)nn1)C(C)C 0.789
Cc1cc(C)c(C(O)C2C=CC3C(=O)NC(=O)C3N2Nc2ccc(Cl)cc2Cl)c(C)c1 (stereo not given) -4.94
CCOc1cc(C(O)C2C=CC3C(=O)N(C)C(=O)C3N2Nc2ccccc2)ccc1O (stereo not given) -1.94
O=C1O[C@H](c2ccccc2)[C@H](c2ccccc2)N2[C@H]1[C@@H](C(=O)Nc1nc3ccccc3s1)[C@]1(C(=O)Nc3ccc(C#CCCO)cc31)[C@H]2c1ccc(O)cc1 0.38
CC(C)OC(=O)C=C1C[C@@H](c2ccc(C(F)(F)F)cc2)O[C@@H](c2ccc(C(F)(F)F)cc2)O1 -0.175
CN(C)C(=O)[C@]1(CCS(=O)(=O)c2ccccc2)N=C(c2ccc(OCCCO)cc2)O[C@@H]1c1ccccc1N=[N+]=[N-] 1.64
C=CCOC(=O)[C@H]1[C@@H]2C(=O)O[C@@H](c3ccccc3)[C@@H](c3ccccc3)N2[C@@H](c2ccc(OCCOC(=O)[C@H]3C[C@H]4C(=O)N[C@@H](CCCCNC(C)=O)C(=O)N4[C@H]3c3ccc(O)cc3)cc2)[C@]12C(=O)Nc1ccccc12 1.44
CC(CO)N1C(=O)[C@@H]2[C@H]3C(=O)OCC=C[C@H]3OC23C=CCN(Cc2ccccc2)C(=O)[C@@H]13 (stereo not given in full) 0.662
COCCOC(=O)N1C(=O)[C@@]2(c3cc(C#Cc4ccc(OC)cc4)ccc31)[C@H](C(=O)Nc1nc3ccccc3s1)[C@H]1C(=O)O[C@H](c3ccccc3)[C@H](c3ccccc3)N1[C@@H]2c1ccc(O)cc1 -0.118
